# Experimental data: publication PMC4336329 (PLoS ONE, 2015)
# In all, about 310,000 compounds went through this assay and about 14,000 (4.5%) showed an effect of 50% or more. The effect is printed as a negative number. The entries come from a sample that favours strong results as a whole.
# Biological target: human ether-à-go-go-related gene (hERG) potassium channel (human, UniProt Q12809)
# Assay: primary screen, population patch clamp on CHO cells stably expressing hERG; higher = less effect of the substance
# 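Note: peak tail current of the secondary pulse compared with the same well before compound.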
# human ether-à-go-go-related gene (hERG) potassium channel, sequence (Q12809 whole entry, looked up): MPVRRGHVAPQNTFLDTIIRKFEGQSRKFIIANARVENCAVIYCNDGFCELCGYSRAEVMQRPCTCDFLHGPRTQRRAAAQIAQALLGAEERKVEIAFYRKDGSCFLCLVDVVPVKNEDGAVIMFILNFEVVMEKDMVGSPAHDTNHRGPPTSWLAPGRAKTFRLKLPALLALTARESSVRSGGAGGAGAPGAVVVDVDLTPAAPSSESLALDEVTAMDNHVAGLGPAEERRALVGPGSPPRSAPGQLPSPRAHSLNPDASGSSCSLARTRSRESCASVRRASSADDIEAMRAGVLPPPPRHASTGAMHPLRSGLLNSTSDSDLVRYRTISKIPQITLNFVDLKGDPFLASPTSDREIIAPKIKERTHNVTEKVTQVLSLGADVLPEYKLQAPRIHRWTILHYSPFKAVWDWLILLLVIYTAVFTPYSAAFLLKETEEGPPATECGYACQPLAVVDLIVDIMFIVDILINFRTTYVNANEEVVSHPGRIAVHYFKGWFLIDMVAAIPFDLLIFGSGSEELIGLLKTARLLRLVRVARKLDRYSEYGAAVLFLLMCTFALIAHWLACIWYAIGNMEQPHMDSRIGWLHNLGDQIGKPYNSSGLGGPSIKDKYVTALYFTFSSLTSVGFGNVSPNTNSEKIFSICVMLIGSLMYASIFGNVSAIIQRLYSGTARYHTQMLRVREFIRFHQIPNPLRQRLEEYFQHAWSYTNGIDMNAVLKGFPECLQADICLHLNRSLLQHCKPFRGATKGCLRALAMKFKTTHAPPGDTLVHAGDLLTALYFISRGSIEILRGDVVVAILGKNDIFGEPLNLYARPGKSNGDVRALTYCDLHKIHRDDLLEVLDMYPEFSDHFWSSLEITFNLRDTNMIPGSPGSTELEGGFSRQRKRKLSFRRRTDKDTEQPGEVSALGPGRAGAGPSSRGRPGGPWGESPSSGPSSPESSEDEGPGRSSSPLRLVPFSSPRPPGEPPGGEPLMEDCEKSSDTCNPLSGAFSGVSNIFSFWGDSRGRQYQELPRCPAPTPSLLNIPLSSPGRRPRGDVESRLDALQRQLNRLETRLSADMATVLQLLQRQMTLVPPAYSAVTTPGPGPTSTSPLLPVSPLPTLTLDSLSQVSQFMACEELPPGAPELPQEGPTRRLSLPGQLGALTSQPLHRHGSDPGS
row,Compound,"hERG current change (%, negative = inhibition) at 10uM [%]"
1,COc1ccc(C(=O)N2CCN(S(=O)(=O)c3ccc(F)cc3)CC2)cc1OC,10.9
2,O=C(c1cccc2ccccc12)N1CCN(c2ccc([N+](=O)[O-])c(N3CCOCC3)c2)CC1,-13.7
3,Nc1nc(COC(=O)C2CC(=O)N(Cc3ccccc3Cl)C2)nc(Nc2ccccc2)n1 (stereo not shown),-55.6
4,O=C(CN1CCN(c2ccccn2)CC1)Nc1ccc(F)c(F)c1,-27.6
5,COc1ccc(Nc2nc(NCCO)nc(N3CCCC3)n2)cc1,-38.3
6,CC(CCC(=O)Nc1nncs1)C(=O)O (stereo not shown),-6.61
7,N#CCCn1cc(C(=O)Nc2ccccc2Cl)c(-c2ccc([N+](=O)[O-])cc2)n1,-64.4
8,COc1ccc(-c2cc3nc(C)cc(NCCO)n3n2)cc1,-33.6
9,CN1/C(=C/c2cccc[n+]2C)Sc2ccccc21.[I-],-22.7
10,CCCCCN1C=CC(=C2C(=O)c3ccccc3C2=O)C=C1,-61
11,O=C(N/N=C/c1ccc2c(c1)OCO2)c1ccc(Cl)cc1Cl,20.3
12,CCOC(=O)N1CCC(n2c(SCC(=O)N3CCC(C)CC3)nc3ccccc3c2=O)CC1,-47.9
13,Cc1cc(OCCOCCN(C)CCO)cc(C)c1Cl,-40.9
14,COc1ccc(Cn2cc3c(-c4ccc(F)cc4)nnc-3c3cc(OC)c(OC)cc32)cc1,-88.2
15,CCOCCCNCC(=O)Nc1ccc(OC(F)(F)F)cc1.Cl,-56.4
16,CC1CCN(CCC(=O)Nc2ccccc2)CC1,-10.1
17,Fc1ccc(NC(=S)NC2CCN(Cc3ccccc3)CC2)cc1,-30
18,CC1CN(C)C(C)C/C1=N\Oc1ccc([N+](=O)[O-])cc1.Cl (stereo not shown),-78.6
19,CC(C)N1CCc2c(sc(NC(=O)c3nc4ccccc4s3)c2C(N)=O)C1.Cl,-45.1
20,COC(=O)COc1ccc(C(C2C(=O)CC(C)(C)CC2=O)C2C(=O)CC(C)(C)CC2=O)cc1,15.8
21,O=C(c1ccc(Cl)c(S(=O)(=O)N2CCOCC2)c1)N1CCN(c2ccccc2F)CC1,-15.1
22,COc1cc(CN2CCC(n3nccc3NC(=O)C3CC3)CC2)cc(OC)c1,-66.3
23,Cc1cc(C(=O)NNC(=O)c2ccc(C)s2)c(C)o1,3.91
24,O=C(/C(=N\Nc1ccc(Br)cc1)Sc1nnnn1-c1ccccc1)c1ccccc1,13.8
25,CCOC(=O)N1CCN(C(=O)c2cnn3c(C(F)F)cc(-c4ccc(C)cc4)nc23)CC1,-0.653

row,Compound,"hERG current change (%, negative = inhibition) at 10uM [%]"
1,Cc1sc2ncnc(N3CCN(Cc4ccccc4)CC3)c2c1-c1ccccc1,-34.8
2,CCOC(=O)c1ccc(NC(=O)Nc2ccon2)cc1,6.02
3,CCn1nc(C)c(CN2CCc3c([nH]c4ccccc34)C2c2ccc(F)c(OC)c2)c1C (stereo not shown),-48.2
4,Cc1cccc(NC(=O)N2C3CCCC2CC(NC(=O)C(C)(C)C)C3)c1 (stereo not shown),1.47
5,CCN1CCC2(CC1)N=C(c1ccc(F)cc1)C(=S)N2C(=O)c1ccc(C(C)(C)C)cc1,-10.8
6,COc1ccc(/C=C(/NC(=O)c2ccco2)C(=O)Nc2ccc(C(=O)O)cc2)cc1,9.11
7,COc1cc(C)ccc1OCCOCCOc1ccccc1[N+](=O)[O-],-29.5
8,COc1ccc(-c2[nH]c(-c3ccc(F)cc3)nc2SCC(=O)NCc2ccco2)cc1OC,18.8
9,CCCCN(C(=O)CN1C(=O)C2CC=CCC2C1=O)c1c(N)n(CCC)c(=O)[nH]c1=O (stereo not shown),4.14
10,C=CCN(CC=C)CCCOc1ccccc1C(=O)OC.O=C(O)C(=O)O,-72.4
11,Cc1ccc(Cn2cccc(NC(=O)NCc3ccccc3)c2=O)cc1,-6.27
12,CCC(=O)NCCc1nc2cc(NC(=O)Nc3ccccc3)ccc2n1C,18.8
13,CCC(c1nnnn1Cc1ccco1)N(Cc1cc2cc(OC)ccc2[nH]c1=O)C1CCCCC1 (stereo not shown),-6.37
14,CN1C2C=C(N(CCc3c[nH]c4ccccc34)C(=O)c3ccc(Cl)cc3)CC1CC2.Cl (stereo not shown),-67
15,C=C(c1ccccc1)P(=O)(O)O,17.8
16,Cn1c(=O)[nH]c(=O)c2c1nc(SCCN1CCOCC1)n2CCCc1ccccc1,-46.9
17,Cc1c(C(=O)NCc2ccccn2)sc2nc(-c3ccccc3)cn12,-18.6
18,CN1CCN(C(=O)C2CCN(S(=O)(=O)c3ccc(F)cc3)CC2)CC1,5.18
19,COc1cccc(C2c3[nH]c4ccccc4c3CCN2Cc2cnc(C)s2)c1OC (stereo not shown),2.51
20,Cc1ccc(CSCCNC(=O)c2ccccc2)cc1,-13.6
21,CCN(CC)CCOC(=O)c1c(C)oc2ccc(OC)cc12.Cl,-36.6
22,O=C(C1=C[C@H](c2ccccc2)C[C@H](OCc2ccc(CO)cc2)O1)N1CCN(Cc2ccccc2)CC1,-41.2
23,COc1ccccc1NC(=O)CSc1nnc(C)n1Cc1ccccc1,-34.5
24,O=C1CCc2cc(S(=O)(=O)N3CCC(C(=O)NC4CCCC4)CC3)ccc2N1,-4.68
25,COc1cc2c(cc1OC)C(C)N(C(=O)C(NC(=O)c1ccccc1)C(C)C)CC2 (stereo not shown),7.1

row,Compound,"hERG current change (%, negative = inhibition) at 10uM [%]"
1,CCc1ccccc1OCC(=O)Nc1cc(S(=O)(=O)N(CC)CC)ccc1N1CCOCC1,-7.83
2,Cl.O=C(O)c1ccc2nc(CO)[nH]c2c1,11.2
3,O=C(NC(=S)Nc1ccc(-c2nc3ncccc3o2)cc1)c1ccccc1F,14.5
4,Cc1ccc(CCNC(=O)CN2CCN(Cc3ccccc3F)C2=O)cc1,-8.3
5,O=C(C1=C(O)C(=O)N(c2ncccn2)C1c1cccs1)c1ccco1 (stereo not shown),14.3
6,O=C(Nc1cnn(Cc2ccccc2)c1)c1nc2ncccn2n1,6.14
7,COc1cc(CCC(=O)N2CCN(c3ccc([N+](=O)[O-])cc3)CC2)cc(OC)c1OC,-78.4
8,CCN1CCN(CC(O)COc2ccc3c(c2)CCC3)CC1.Cl (stereo not shown),5.59
9,Cc1cc(=O)n2nc(N3CCC(C(=O)NCc4ccc(F)cc4)CC3)sc2n1,-55.5
10,Cc1ccc(-n2c(SCC(N)=O)nnc2-c2ccc(S(=O)(=O)N3CCCCC3)cc2)c(C)c1,-52.7
11,Cc1onc(-c2c(Cl)cccc2Cl)c1C(=O)Nc1nc(C(C)(C)C)cs1,-26.4
12,COCCNC(=O)C(=O)c1c(-c2ccccc2)[nH]c2ccccc12,1.69
13,Cc1oc2ncnc(N)c2c1C,8.52
14,Cn1nc(-c2ccccc2)c2nc3ccccc3nc21,-5.31
15,CCCCc1cc(=O)oc2cc(C)cc(OCC(=O)Nc3ccccn3)c12,28.6
16,Fc1ccc(/C=N/Nc2nccnc2Cl)cc1,9.05
17,CN(/N=C/c1ccc(C(C)(C)C)cc1)C1=NCCN1,-71.6
18,CSc1ccccc1NC(=O)CN(C1CCCCC1)S(C)(=O)=O,-1.49
19,CCOC(=O)c1c(NC(=O)CN2CCN(C(=O)c3ccco3)CC2)sc2c1CCCC2,-8.72
20,O=C(CSc1nnc(NC2CCCCC2)s1)NC1CCS(=O)(=O)C1 (stereo not shown),-0.507
21,CC(NC(=O)CN(C)S(=O)(=O)c1ccc(F)cc1)C1CC2CCC1C2 (stereo not shown),-2.34
22,COc1cc(C(c2nnnn2C(C)(C)C)N2CCN(c3nc4ccccc4s3)CC2)ccc1O (stereo not shown),-28.1
23,CCn1cc(C(=O)NCCCOC)c(=O)c2cc(S(=O)(=O)N(C)C3CCCCC3)ccc21,-23
24,O=C(C1CCCN1C(=O)c1cccs1)N1CCN(Cc2ccc3c(c2)OCO3)CC1 (stereo not shown),-6.29
25,Cc1ccc(-c2csc3ncnc(N4CCN(Cc5ccccc5)CC4)c23)cc1,18

row,Compound,"hERG current change (%, negative = inhibition) at 10uM [%]"
1,C=C(C)COc1ccc2c(C)c(CCC(=O)N3C[C@H]4C[C@@H](C3)c3cccc(=O)n3C4)c(=O)oc2c1,-60.4
2,CNC(=O)OCCc1n(C)cc[n+]1C.[I-],13.9
3,CCOc1ccc(CNC(=O)C(C)n2nc(C)c3c(C)n(-c4ccccc4)nc3c2=O)cc1 (stereo not shown),-16.1
4,COc1ccc(C(=O)/C=C2\Sc3ccccc3N2C)cc1,11.1
5,Cc1cc(C)cc(NC(=S)NC2CC3CCCC(C2)N3Cc2cccs2)c1 (stereo not shown),-52.9
6,Cc1csc(-c2cnn(-c3ccccc3)c2NC(=O)c2cccc(C(F)(F)F)c2)n1,9.98
7,COc1ccc(N2CCN(c3nc4cc(C)ccc4cc3C=O)CC2)cc1,16.6
8,COc1ccccc1Nc1nc(N)nc(CSCCO)n1,15
9,COc1ccc2oc(C(=O)NCc3cc(OC)c(OC)cc3OC)c(C)c2c1,0.174
10,CC1CCCC(C)N1C(=O)c1cc(F)c(F)cc1Cl (stereo not shown),16.1
11,CCN(CC(=O)Nc1ccc2c(c1)OCO2)CC(=O)Nc1ccccc1C(F)(F)F,-14.4
12,Cc1c(NC(=O)c2cnn3cccnc23)c(=O)n(-c2ccccc2)n1C,4.45
13,Cc1cc(OCCCCCN2CCCC2)ccc1Cl.O=C(O)C(=O)O,-77.2
14,CC(C)CC(=O)Nc1ccc(-c2nc3ccccc3c(=O)[nH]2)cc1,26.7
15,O=C(COc1ccc(-n2cnnn2)cc1)NCCc1ccc(F)cc1,-51.5
16,Cc1cccc(OCC(=O)N2CCN(C(=O)c3ccco3)CC2)c1,-6.95
17,CC1CCCCN1C/C=C/c1ccccc1[N+](=O)[O-] (stereo not shown),-39
18,CCOc1c(Cl)cc(/C=C/C(=O)N(CC)CC(=O)NCc2cccs2)cc1OC,-55.4
19,COc1ccc(C2/C=C\CN(S(=O)(=O)c3ccc4ccccc4c3)CC(=O)N2Cc2ccc(F)cc2)cc1 (stereo not shown),8.33
20,Cc1cccc2[nH]c(CN(C)Cc3nc(CC4CC4)no3)nc12,-11.8
21,CSc1ncccc1C(=O)Nc1ccc(S(=O)(=O)NC2=NCCCCC2)cc1,7.85
22,Cc1ccc(CNS(=O)(=O)c2c(N)n(C)c(=O)n(C)c2=O)cc1,8.77
